The values that follow come from PubChem BioAssay (Tox21).

Records with an inconclusive call do not appear. Where a call stands in place of a potency, no number is given. Calls of active or inactive are those of the source. The call rests on the fitted dose curve; in most records, active means well fitted activation curve with a large enough effect in the repeat runs; inconclusive means weak or mixed curves; inactive means flat fitted curve, though single readings scatter.
Potency means the concentration at half of the fitted maximal effect.

This assay is described as follows: A CellTox Green Cytotoxicity Assay to monitor cytotoxicity in HEK293 cells - 24 hour (AID 1224875). Further: nearly all actives have a fitted effect of over 45% in size. The settings on record: CellTox Green fluorescence; series mostly up to 76.8 µM. The source says: National Center for Advancing Translational Sciences [NCATS]
NIH Chemical Genomics Center [NCGC]
U.S. Environmental Protection Agency [EPA]
National Institutes of Environmental Health Sciences [NIEHS]
National Toxicology Program [NTP]
Cell-based models are critical for drug discovery. Determining the natural cytotoxic effects resulting from test compounds is an essential research activity. A CellTox Green Cytotoxicity Assay to monitor cytotoxicity in real time of continues cell culture during 40 hours of the compound treatment was used to screen Tox21 10K library compounds in Hek293 cells. CellTox Green Cytotoxicity Assay is a nonlytic, homogeneous, biofluorescent method to measure cytotoxicity in cell culture after experimental manipulation. The assay system uses a proprietary asymmetric cyanine dye that is excluded from viable cells but preferentially stains the dead cell's DNA. […] Viable cells produce no appreciable increases in fluorescence. Therefore, the fluorescence signal produced by the binding interaction with dead cell DNA is proportional to cytotoxicity.
The mixture of Hek293 cell suspension and reagents were dispensed at 600cells/6 ul/well in 1536-well tissue culture treated black solid bottom plates using a Multidrop dispenser. After the assay plates were incubated at a 37 C/5% CO2 incubator for 5 hours, 23 nL of compounds dissolved in DMSO, positive and negative controls was transferred to the assay plate by a pintool work station. The plates were incubated at 37 C for 40 hours. The fluorescence intensity were measured at 0h, 8h, 16h, 24h, 32h and 40h time points using ViewLux plate reader during compound treatment.
In the case of `Nc1ccc(N)c2ccccc12`, the Potency result was “inactive”.
In the case of `C=CC(=O)OCC(CO)(COC(=O)C=C)COC(=O)C=C`, the Potency was 43.6 µM (active).
As for `Cc1cc2c(cc1C(F)(F)F)N(C(=O)Nc1ccc(Oc3cccnc3C)nc1)CC2`, the Potency entry is “inactive”.
Regarding `O=C(c1ccc(O)cc1O)c1ccc(O)cc1O`, the Potency result is “inactive”.
As for `CCc1cc(Cc2cc(CC)c(N)c(CC)c2)cc(CC)c1N`, the Potency result was “inactive”.
As to `CCCCCCCC/C=C\CCCCCCCCOCCO`, the Potency entry is “inactive”.
Consider `S=c1[nH]c2ccccc2s1`, for which the Potency is 43.6 µM (active).
Take `O=C(Oc1cccc2cccnc12)c1ccccc1`: the Potency entry is “inactive”.
Next, `CCCCCCCCOc1ccccc1C(=O)Nc1ccc(C(=O)OCC[N+](C)(CC)CC)cc1`: 23.9 µM (active); `C1CCCC1`: “inactive”; `CCCCN(CCCC)C(=O)N(CCCC)CCCC`: “inactive”.
As for `N#CC1(c2ccc(F)cc2)CCC(=O)CC1`, the Potency result is “inactive”.
As for `CC(=O)SC[C@@H](Cc1ccccc1)C(=O)NCC(=O)OCc1ccccc1`, the Potency result is “inactive”.
In the case of `CN(C)C(=O)C1(N2CCCCC2)CCN(CC[C@@]2(c3ccc(Cl)c(Cl)c3)CN(C(=O)c3ccccc3)CCO2)CC1`, the Potency was 40.8 µM (active).
As to `Nc1ccccc1O`, the Potency entry was “inactive”.
Next, `CCCCCCCCCCCCCCCC[N+](C)(C)CCN(Cc1ccc(OC)cc1)c1ncccn1`: 8.49 µM (active); `CNCc1cc(F)ccc1Oc1ccc(Cl)c(Cl)c1`: 49 µM (active); `O=C1C=CC(=O)N1c1ccc(Cc2ccc(N3C(=O)C=CC3=O)cc2)cc1`: 38.9 µM (active).
Next, `CCCC/C=C/CCCCO`: “inactive”; `CO[Si](CCCNc1ccccc1)(OC)OC`: “inactive”.
For `Cc1ccc2oc(CN(Cc3ccccc3)C(=O)Nc3c(F)cc(F)cc3F)c(-c3ccc(Cl)cc3)c2c1`, the Potency result is “inactive”.
Take `CN(C)c1ccc(SC#N)cc1`: the Potency result was “inactive”.
Next, `O=C(c1ccc(F)cc1)C1CCN(CCn2c(=O)[nH]c3ccccc3c2=O)CC1`: “inactive”.
Next, `Cc1oc(-c2ccccc2)nc1CCC(=O)c1ccc(CC2SC(=O)NC2=O)cc1` (stereo not given): “inactive”; `O=C(Nc1cccc([N+](=O)[O-])c1)c1cc2ccccc2cc1O`: “inactive”.
Turning to `C=C(C)C(=O)OCC(O)COc1ccc(C(C)(C)c2ccc(OCC(O)COC(=O)C(=C)C)cc2)cc1` (stereo not given), the Potency result is “inactive”.
Next, `CCCCN1CCCC[C@H]1C(=O)Nc1c(C)cccc1C`: “inactive”; `CC[C@H]1O[C@]2(CC[C@@H]1C)C[C@@H]1C[C@@H](C/C=C(\C)C[C@@H](C)/C=C/C=C3\CO[C@@H]4[C@H](O)C(C)=C[C@@H](C(=O)O1)[C@]34O)O2`: 48.5 µM (active).
With `CCCCCCCCCCCCCC[P+](CCCC)(CCCC)CCCC` (tested in a mixture with another compound), the Potency was 17.5 µM (active).
Regarding `O=C(O)c1ccc(Cl)c(Cl)c1`, the Potency entry is “inactive”.
For the molecule `Cc1cc(O)c(C(C)(C)C)cc1Sc1cc(C(C)(C)C)c(O)cc1C`, the Potency is 48.9 µM (active).
Next, `Nc1ccc2c3c(cccc13)-c1ccccc1-2`: 44.1 µM (active).
Turning to `CCCCCCCCCCCCCCCCCC[N+](C)(C)Cc1ccccc1`, the Potency is 24.8 µM (active).
Next, `CC(=O)N1CCN(c2ccc(OC[C@H]3CO[C@](Cn4ccnc4)(c4ccc(Cl)cc4Cl)O3)cc2)CC1`: 43.6 µM (active); `CCC(Cl)C(Cl)C(Cl)CC(Cl)C(Cl)C(C)Cl` (stereo not given): “inactive”.
On to `N#CSc1ccc(N)c([N+](=O)[O-])c1`, for which the Potency result was “inactive”.
Next, `Nc1nc2ccccc2n1Cc1ccc(F)cc1`: “inactive”; `CN(C)[C@@H]1C(=O)C(C(N)=O)=C(O)[C@@]2(O)C(=O)C3=C(O)c4c(O)ccc(Cl)c4[C@@H](O)[C@H]3C[C@@H]12`: “inactive”.
Next, `Nc1ccc2cc(S(=O)(=O)O)cc(O)c2c1N=Nc1ccccc1C(F)(F)F`: “inactive”; `NC(=NCCCCCCN=C(N)/N=C(\N)Nc1ccc(Cl)cc1)/N=C(\N)Nc1ccc(Cl)cc1`: 24.4 µM (active) [middle of 4 runs].
